Activity calls are given as the source filed them. How the source made its calls: active means hit-call score of the fitted dose curve at least 0.9, where 1 is the maximum; inactive means score below 0.9.
Assay: ATG_M_61_CIS: Attagene CIS-FACTORIAL HepG2 Assay for M61 Transcription Factor (Internal Marker) (AID 2282937)
Conditions: HepG2 Attagene CIS-FACTORIAL M61 internal marker reporter; actives raise or lower the signal
Protocol: ATG_CIS is a cell-based, multiplexed-readout assay that uses HepG2, a human liver cell line, with measurements taken at 24 hours after chemical dosing in a 24-well plate.ATG_M_61_CIS is one of 52 assay component(s) measured or calculated from the ATG_CIS assay. It is designed to make measurements of mRNA induction, a form of inducible reporter, as detected with fluorescence intensity signals by Reverse transcription polymerase chain reaction (RT-PCR) and Capillary electrophoresis technology.Data from the assay component ATG_M_61_CIS was analyzed into 1 assay endpoint. This assay endpoint, ATG_M_61_CIS, was analyzed with bidirectional fitting relative to DMSO as the negative control and baseline of activity. Using a type of inducible reporter, measures of mRNA for gain or loss-of-signal activity can be used to understand the background control at the transcription factor-level as they relate to the gene . Furthermore, this assay endpoint can be referred to as a secondary readout, because this assay has produced multiple assay endpoints where this one serves a background control function. To generalize the intended target to other relatable targets, this assay endpoint is annotated to the background measurement intended target family, where the subfamily is internal marker.
Human liver HepG2 cells are transiently transfected with multiple reporter transcription units (MRTUs) in 6-well plates using FuGene 6 reagent (Roche; 3 ml FuGene/1 mg DNA). The MRTU constructs are regulated by a cis-regulating element (promoter). […] A major difference between the CIS and TRANS system is that in CIS activities of endogenous TFs are measured, whereas the TRANS assay evaluates changes in activities of exogenous, chimeric NR-Gal4 proteins. […] At the end of 24 hour incubation, total RNA was isolated using TriZol reagent (Invitrogen). The isolated RNA is then reverse-transcribed using oligo(dT) primer and Mo-MLV reverse transcriptase (Invitrogen) with DNAse I (Ambion) treatment for 30 min. The one-tenth of the produced cDNA was amplified by PCR using Taq DNA polymerase (Invitrogen) and two reporter sequence-specific primers. The PCR products were fluorescently labeled by primer extension with 6-arboxyfluorescein (6-FAM) 5'-labeled reporter sequence-specific primer (2 min at 95 C, 20 s at 68 C and 10 min at 72 C) and these products were digested with 5U of HpaI (New England Biolabs) for 2h at 37 C. The fragments were purified using Qiaquick PCR columns (Qiagen), analyzed on an ABI 3130xL genetic analyzer (Applied Biosystems) with peak positions identified by using a set of X-rhodamine (ROX)-labeled MapMarker1000 molecular weight standards (BioVentures). The raw capillary electrophoresis data was processed using Attagraph software (Attagene).
In the case of `C=CC(=O)OCC(CC)CCCC` (stereo not given), the outcome is reported as “inactive”. In the case of `O=[N+]([O-])c1cc(C(F)(F)F)c(Cl)c([N+](=O)[O-])c1Cl`, the outcome is reported as “inactive”. For `CC(C)COP(=O)(OCC(C)C)OCC(C)C`, the outcome was “inactive”. In the case of `O=P1(NCCCl)OCCCN1CCCl` (stereo not given), the outcome is reported as “inactive”. For `C=CC(=O)OC`, the outcome was “inactive”. In the case of `BrCBr`, the outcome is reported as “inactive”. For `O=c1c2ccccc2c(=O)c2c1cc(Cl)c1[nH]c3c([nH]c12)c(Cl)cc1c(=O)c2ccccc2c(=O)c13`, the outcome was “inactive”. With `CCCCCCC1CCOC1=O` (stereo not given) the outcome was “inactive”. With `CC(=O)c1cc2c(cc1C)C(C)(C)C(C)CC2(C)C` (stereo not given) the outcome was “inactive”. In the case of `CCC[N+](=O)[O-]`, the outcome is reported as “inactive”. In the case of `CCC(=O)c1ccc(Cl)cc1`, the outcome is reported as “inactive”. For `O=C(O)C(Br)Br`, the outcome was “inactive”. For `C#CC1(O)CCCCC1`, the outcome was “inactive”. In the case of `CC[N+](=O)[O-]`, the outcome is reported as “inactive”. In the case of `O=[N+]([O-])c1cc([N+](=O)[O-])c2ccccc2c1`, the outcome is reported as “inactive”. In the case of `[CH3][Sn]([Cl])([Cl])[Cl]`, the outcome is reported as “inactive”. For `N#CCCCCC#N`, the outcome was “inactive”. In the case of `[N-]=[N+]=CC(=O)OC[C@H](N)C(=O)O`, the outcome is reported as “inactive”. For `C=CC(=O)OCCO`, the outcome was “inactive”. For `CCOP(=O)(OCC)Oc1ccc([N+](=O)[O-])cc1`, the outcome was “inactive”. For `CN(C)N`, the outcome was “inactive”. For `CC1CCC(=O)O1` (stereo not given), the outcome was “inactive”. For `O=C1C=CC(=O)C=C1`, the outcome was “inactive”. For `CC(C)CCCCCCCOC(=O)c1ccccc1C(=O)OCCCCCCCC(C)C`, the outcome was “inactive”. With `O=P(O)(Oc1ccccc1)Oc1ccccc1` the outcome was “inactive”. In the case of `C[N+](=O)[O-]`, the outcome is reported as “inactive”. With `CCOC(=O)N(C)N=O` the outcome was “inactive”. With `Cc1cc(C)c(C2=C(OC(=O)CC(C)(C)C)C3(CCCC3)OC2=O)c(C)c1` the outcome was “inactive”. With `CCCCOC(=O)CCC(=O)OCCCC` the outcome was “inactive”. For `C=CCc1ccc(OC(=O)Cc2ccccc2)c(OC)c1`, the outcome was “inactive”. For `CNC(=O)Oc1cc(C)c(SC)c(C)c1`, the outcome was “inactive”. For `CC(C)(C)C(O)C(Oc1ccc(-c2ccccc2)cc1)n1cncn1` (stereo not given), the outcome was “inactive”. With `CCC1CCC(=O)O1` (stereo not given) the outcome was “inactive”. With `c1cc(OCC2CO2)ccc1Cc1ccc(OCC2CO2)cc1` (stereo not given) the outcome was “inactive”. For `[Cl-].[Cl-].[Cl-].[Yb+3]`, the outcome was “inactive”. In the case of `Cc1ccc(N(SC(F)(Cl)Cl)S(=O)(=O)N(C)C)cc1`, the outcome is reported as “inactive”. With `CNC(=N[N+](=O)[O-])NCC1CCOC1` (stereo not given) the outcome was “inactive”. With `O=[N+]([O-])c1ccc(Cl)cc1` the outcome was “inactive”. In the case of `N#CCCCl`, the outcome is reported as “inactive”. For `O=C(CCl)c1ccccc1`, the outcome was “inactive”.

Source: PubChem BioAssay (EPA / NIEHS)
